Results on 17 molecules are retold here after PubChem BioAssay (NCI).

Each structure is given as a SMILES string. The panel holds about 83,000 compounds, 20% with a hit somewhere; the sample as a whole holds those more often.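 Values shown are percent growth following 48 h exposure of cells in 96-well plates to a single concentration of compound; below 10 was considered active.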 Values without a mark were called inactive. Calls of active or inactive are those of the source.

Test systems include T-47D breast; BT-549 breast; MDA-MB-435 melanoma; MCF7 breast; HCT-116 colon; KM12 colon; HCC-2998 colon; SW-620 colon.
Common to all, as to assay: NCI-60 one-dose screen, 48 h (100 = growth as untreated, 0 = no growth, -100 = all killed)
Holding throughout (settings): 10 µM unless noted

On to `C=C(C)[C@@H]1CC[C@]2(C)[C@H](C(=O)C=C3[C@@H]4C[C@](C)(C(=O)N5CCN(C)CC5)CC[C@]4(C)CC[C@]32C)[C@@]1(C)CCC#N`, for which the growth in the assay on T-47D breast is -40.5% [100 µM] (active); in the assay on BT-549 breast, -73.3% [100 µM] (active); in the assay with MDA-MB-435 melanoma it was -81% [100 µM] (active); with MCF7 breast, -71.1% [100 µM] (active); in the assay on HCT-116 colon, -70.7% [100 µM] (active); with KM12 colon it was -80.2% [100 µM] (active).
As to `Nn1c(Nc2ccc(S(=O)(=O)Nc3ncccn3)cc2)nnc(/C=C/c2c(O)ccc3ccccc23)c1=O`, the growth in the assay on T-47D breast is 70.9%; in the assay with BT-549 breast, 101%; with MDA-MB-435 melanoma it was 95.2%; with MCF7 breast, 76.6%; with HCT-116 colon it was 89.9%; in the assay with HCC-2998 colon, 114%. The growth in the assay on KM12 colon is 82.9%.
Turning to `CCN(CC)CCCOc1ccc2c(c1)O/C(=C\c1cccc(OC)c1)C2=O`, the growth is 87.6% with T-47D breast; 78.4% in the assay on BT-549 breast; 91.9% in the assay with MDA-MB-435 melanoma; 72.8% in the assay with MCF7 breast; 51.8% in the assay on HCT-116 colon; 93.2% in the assay with KM12 colon.
As to `COc1ncc(-c2ccc3nc(N)n(-c4ccccc4C(F)(F)F)c(=O)c3c2)cc1S(=O)(=O)Nc1ccc(F)cc1F`, the growth is 30.3% with T-47D breast; 49.1% with BT-549 breast; 31.2% in the assay with MDA-MB-435 melanoma; 43.7% in the assay on MCF7 breast; 32.5% with HCT-116 colon; 39.7% in the assay on HCC-2998 colon. Also, in the assay on KM12 colon, the growth was 21.1%.
Turning to `Cc1ccc(-n2nc3n(/c2=N\C(=O)NS(=O)(=O)c2ccc(C)cc2)CCN3C2=NCCN2)cc1`, the growth in the assay with T-47D breast is 78.3%; in the assay with BT-549 breast, 84.4%; in the assay with MDA-MB-435 melanoma, 97.3%; in the assay with MCF7 breast it was 94.6%; with HCT-116 colon, 87.3%; in the assay on HCC-2998 colon, 97.3%. Further, the growth with KM12 colon is 105%.
Regarding `O=[N+]([O-])c1cccc(N=NNc2cccc([N+](=O)[O-])c2)c1`, the growth in the assay on T-47D breast is 76.3%; in the assay with BT-549 breast it was 101%; in the assay with SW-620 colon, 91.7%; with MCF7 breast it was 65.3%; with HCT-116 colon, 114%; with HCC-2998 colon, 104%. The growth with KM12 colon is 95.2%.
As to `CCn1cc(-c2ccnc(NCCNS(=O)(=O)c3ccc(Br)cc3)c2)c(-c2cccc(OC)c2)n1`, the growth in the assay with T-47D breast was 16.3%; with BT-549 breast it was 99.7%; with MDA-MB-435 melanoma, 83.7%; in the assay with SW-620 colon, 81.7%; with HCT-116 colon it was 51.6%; in the assay with KM12 colon, 82.8%.
Regarding `O=C(Nc1cccc(C2=NCCN2)c1)c1cccc(C(=O)Nc2cccc(C3=NCCN3)c2)c1`, the growth in the assay on T-47D breast was 96.7%; in the assay with BT-549 breast, 110%; in the assay on MDA-MB-435 melanoma it was 98.8%; in the assay with MCF7 breast, 88.4%; with HCT-116 colon, 99.7%; with HCC-2998 colon it was 107%. Also, the growth in the assay with KM12 colon is 101%.
Regarding `CC(C)CSc1ncnc2nc[nH]c12`, the growth was 85.7% in the assay with T-47D breast; 104% with BT-549 breast; 104% in the assay with MDA-MB-435 melanoma; 97.1% with MCF7 breast; 109% with HCT-116 colon; 101% in the assay on HCC-2998 colon. In the assay on KM12 colon, the growth is 106%.
As for `Cn1cc(-c2nnc(-c3cn(C)c4ncccc34)s2)c2ccccc21`, the growth in the assay with T-47D breast is 47.9%; in the assay on BT-549 breast, 68.3%; in the assay on MDA-MB-435 melanoma, 9.15% (active); with MCF7 breast it was 58.6%; in the assay on HCT-116 colon it was 76.6%; with HCC-2998 colon, 82.6%. Besides, in the assay with KM12 colon, the growth was 25.4%.
In the case of `NS(=O)(=O)c1ccc(CCN2C(=O)/C(=C\c3ccccc3)C=C2c2ccc(Cl)cc2)cc1`, the growth with T-47D breast was 88.9%; in the assay with BT-549 breast, 96.4%; with MDA-MB-435 melanoma, 99.8%; with MCF7 breast, 81.2%; in the assay on HCT-116 colon it was 96.5%; in the assay on HCC-2998 colon, 105%. For the same molecule, the growth with KM12 colon was 99%.
In the case of `CCOc1cc(NC(=O)c2ccccc2)c(OCC)cc1N`, the growth is 101% with T-47D breast; 130% in the assay with BT-549 breast; 107% in the assay on MDA-MB-435 melanoma; 108% in the assay on MCF7 breast; 118% in the assay with HCT-116 colon; 112% with HCC-2998 colon. In addition, the growth with KM12 colon is 105%.
`Cc1ccccc1-n1nnc(C(=O)Nc2nc3ccc(F)cc3s2)c1C`: the growth in the assay on T-47D breast was 18.1%; in the assay with BT-549 breast, 36.8%; with MDA-MB-435 melanoma, 59.2%; with SW-620 colon, 85.5%; in the assay with HCT-116 colon it was 46.5%; in the assay on HCC-2998 colon, 78.6%. For the same molecule, in the assay on KM12 colon, the growth was 72.4%.
As to `COc1ccc(C2CC(c3cc(OC)c(OC)c(OC)c3)=NN2C(C)=O)cc1OCC(=O)Nc1nc2ccc(C(F)(F)F)cc2s1` (centres undefined), the growth is 67.5% in the assay with T-47D breast; 47.5% in the assay on BT-549 breast; 69.5% in the assay with MDA-MB-435 melanoma; 84.7% with SW-620 colon; 30.5% with HCT-116 colon; 64.5% in the assay on KM12 colon.
For the molecule `CCOC(=O)c1nn(C2CCCCO2)c2ccc(NC(=O)CN3CCOCC3)cc12` (centres undefined), the growth with T-47D breast was 98.9%; in the assay on BT-549 breast it was 101%; in the assay on MDA-MB-435 melanoma it was 106%; in the assay on MCF7 breast, 97.3%; with HCT-116 colon, 90.5%; with HCC-2998 colon, 109%. In addition, the growth in the assay on KM12 colon is 105%.
On to `CCCCNC(=O)NS(=O)(=O)Cc1ccccc1`, for which the growth in the assay on T-47D breast was 113%; in the assay on BT-549 breast, 104%; in the assay on MDA-MB-435 melanoma, 116%; in the assay on SW-620 colon, 108%; with HCT-116 colon, 112%; in the assay on KM12 colon it was 109%.
As for `COc1cc(NCc2cn(-c3ccc(C(=O)O)cc3)nc2-c2ccc(C(=O)O)cc2)cc(OC)c1OC`, the growth was 93.7% in the assay with T-47D breast; 96.2% in the assay with BT-549 breast; 102% with MDA-MB-435 melanoma; 93.3% in the assay with MCF7 breast; 97.5% with HCT-116 colon; 104% in the assay with HCC-2998 colon. Moreover, the growth with KM12 colon is 100%.
